In PubChem BioAssay (NCATS):
Results filed as inconclusive are left out. Where a call stands in place of a potency, no number is given. Active and inactive are the calls of the source. The call rests on the fitted dose curve; in most records, active means well fitted curve in the direction sought with a large enough effect; inconclusive means small, poorly fitted or top-dose-only effect, or another doubt; inactive means no such curve, though single readings can be large; an effect the other way counts as inactive or inconclusive.

Columns and labels:
[1] = UWB1.289 Cancer Cell Toxicity qHTS against the NCATS CANVASS Library (AID 1347347); further: nearly all actives have a fitted effect of over 60% in size; further: potency means the concentration at half of the fitted maximal effect
Method in brief: (§1)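 Cells were seeded at 1000 per well, allowed 4 h at 37 degrees C/5% CO2, then pin-treated with an 11-point compound series. After 72 h, viability was read as CellTiter-Glo luminescence following 15min at room temperature.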

[2] = SDT Cancer Cell Toxicity qHTS against the NCATS CANVASS Library (AID 1347365); further: nearly all actives have a fitted effect of over 60% in size; further: potency means the concentration at half of the fitted maximal effect
Method in brief: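 SDT dog glioma cells (500/well) exposed to an 11-point compound series for 72 hr at 37C, 5% CO2. Cytotoxicity read as ATP content by CellTiterGlo luminescence; bortezomib titration as control.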

[3] = qHTS for Antimalaria activity screened against the NCATS CANVASS Library (AID 1347380); further: nearly all actives have a fitted effect of over 40% in size; further: potency means the concentration at half of the fitted maximal effect
Method in brief: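 Red blood cells infected with P. falciparum Dd2 (2.5% hematocrit final, 0.3% parasitemia) were exposed to compounds in an 11-point qHTS series for 72 hr at 37C under 5% O2 and 5% CO2. Lysis buffer with SYBR Green was then added for 18 hr, and fluorescence was read at 485/535 nm.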

[4] = OV-SAHO Cancer Cell Toxicity qHTS against the NCATS CANVASS Library (AID 1347348); further: nearly all actives have a fitted effect of over 55% in size; further: potency means the concentration at half of the fitted maximal effect
Method in brief: as §1

[5] = HEK-293 Cancer Cell Toxicity qHTS against the NCATS CANVASS Library (AID 1347355); further: nearly all actives have a fitted effect of over 65% in size; further: potency means the concentration at half of the fitted maximal effect
Method in brief: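 Cells at 1000/well were given compound 4 h after plating in an 11-point series. Viability was read by CellTiter-Glo luminescence after 72 h at 37 degrees C.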

[6] = HPAF-II 18hr Apoptosis Induction qHTS against the NCATS CANVASS Library (AID 1347360)
Method in brief: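 Caspase-Glo 3/7 luminescence (DEVD substrate) after 15 min RT; HPAF-II, 500 cells/well, 18 h compound exposure at 37 degrees C, qHTS series; doxorubicin control 0.1nM - 4uM.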

[7] = qHTS for Hypoxia signaling pathway (HIF-1) antagonists against the NCATS CANVASS Library (AID 1347374); further: nearly all actives have a fitted effect of over 60% in size; further: potency means the concentration at half of the fitted maximal effect
Method in brief: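 HRE-bla ME-180 cells in medium with 0.5% dialyzed FBS received compounds (11-point series) plus CoCl2 (60 uM addition stock) for 17 hrs at 37C. Beta-lactamase activity read with CCF4 (405 nm ex, 460/530 nm em); CellTiter-Glo viability measured in same wells.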

[8] = qHTS for Activators of p53 Stress Response Pathway screened against the NCATS CANVASS Library (AID 1347388); further: potency means the concentration at half of the fitted maximal effect
Method in brief: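 Beta-lactamase reporter driven by p53 response elements in HCT-116 cells, read as the 460 nm/530 nm emission ratio after CCF4 loading, following 16 h of exposure to an 11-point series. Cell viability was measured in the same wells by CellTiter-Glo luminescence.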

[9] = Redox Reaction Profiling qHTS: Assay Interference Panel against the NCATS CANVASS Library (AID 1347401); further: potency means the concentration at half of the fitted maximal effect
Method in brief: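 Cell-free redox surrogate: 5 uM resazurin + 200 uM DTT, 50 mM HEPES pH 7.3/50 mM NaCl; cpds pinned, 11-pt qHTS; Ex525/Em598 read t0 and t=15 min, dark.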

Question: With `O=C1c2c(O)cc(O)cc2O[C@@H](c2ccc(O)cc2)[C@@H]1c1c(O)cc(O)c2c(=O)cc(-c3ccc(O)c(O)c3)oc12` as the compound, how does the Potency [1] read?
Answer: The Potency was “inactive”.

Question: What about the Potency [2] of the same compound?
Answer: The Potency was “inactive”.

Question: For `C[C@@H]1O[C@@H](Oc2c(-c3ccc(O)cc3)oc3cc(O)cc(O)c3c2=O)[C@H](O)[C@H](O)[C@H]1O`, which Potency [1] is on record?
Answer: The Potency was “inactive”.

Question: What about the Potency [2] of the same compound?
Answer: Its Potency is “inactive”.

Question: What about the Potency [3] of the same compound?
Answer: The Potency was “inactive”.

Question: With `C[C@@H]1O[C@@H](O[C@@H]2[C@@H](O)[C@H](O[C@@H]3[C@@H](O)[C@@H](O)C(O[C@H]4[C@H](OC(=O)[C@]56CCC(C)(C)C[C@H]5C5=CCC7[C@@]8(C)C[C@H](O)[C@H](O[C@@H]9C[C@H](CO)[C@@H](O)[C@H](O)[C@H]9O)[C@@](C)(CO)C8[C@H](O)C[C@@]7(C)[C@]5(C)CC6)OC[C@H](O)[C@@H]4O)O[C@H]3C)OC[C@H]2O)[C@H](O)[C@H](O)[C@H]1O` (some centres undefined) as the compound, how does the Potency [4] read?
Answer: Its Potency is “inactive”.

Question: What about the Potency [5] of the same compound?
Answer: Its Potency is “inactive”.

Question: And the Potency [6]?
Answer: Its Potency is “inactive”.

Question: What about the Potency [7] of the same compound?
Answer: Its Potency is “inactive”.

Question: What about the Potency [8] of the same compound?
Answer: Its Potency is “inactive”.

Question: And the Potency [9]?
Answer: The Potency was “inactive”.

Question: For `C/C1=C/[C@@H](C)[C@H](O)C/C=C/CC/C=C/C(=O)O[C@@H]1[C@H](C)C(=O)/C=C/CC1CC(=O)NC(=O)C1`, which Potency [5] is on record?
Answer: Its Potency is 7.43 µM (active).

Question: And the Potency [6]?
Answer: Its Potency is “inactive”.

Question: And the Potency [7]?
Answer: The Potency was 7.47 µM (active).

Question: What about the Potency [9] of the same compound?
Answer: The Potency was 24.1 µM (active).

Question: Which Potency [4] does the source give for `C=C(C)[C@@H]1CC[C@]2(C)CC[C@]3(C)[C@H](CC[C@@H]4[C@@]5(C)CC[C@H](O)C(C)(C)[C@@H]5CC[C@]43C)[C@@H]12` here?
Answer: Its Potency is “inactive”.

Question: And the Potency [5]?
Answer: The Potency was “inactive”.

Question: And the Potency [7]?
Answer: The Potency was “inactive”.

Question: And the Potency [3]?
Answer: Its Potency is “inactive”.

Question: And the Potency [8]?
Answer: Its Potency is “inactive”.

Question: And the Potency [9]?
Answer: The Potency was “inactive”.

Question: Which Potency [5] does the source give for `COc1c(O)cc2oc(-c3ccccc3)cc(=O)c2c1O` here?
Answer: Its Potency is “inactive”.

Question: And the Potency [6]?
Answer: The Potency was “inactive”.

Question: What about the Potency [8] of the same compound?
Answer: The Potency was “inactive”.

Question: And the Potency [9]?
Answer: The Potency was “inactive”.

Question: For `O=C1CC(c2cc(O)cc(O)c2)Oc2cc(O)ccc21` (centres undefined), which Potency [6] is on record?
Answer: Its Potency is “inactive”.

Question: What about the Potency [3] of the same compound?
Answer: Its Potency is “inactive”.

Question: And the Potency [8]?
Answer: Its Potency is “inactive”.

Question: What does the source list for `CC(C)(Br)[C@@H](Cl)C[C@H](Br)[C@](C)(Cl)/C=C/Br`?
Answer: Potency [1]: 18.8 µM (active); Potency [2]: 18.7 µM (active); Potency [3]: inactive; Potency [8]: inactive

Question: For `C=CC(C)(C)C(=O)[C@@H](C)[C@@H]1CC[C@](C)(C=C)O1`, which Potency [5] is on record?
Answer: Its Potency is “inactive”.

Question: What about the Potency [2] of the same compound?
Answer: The Potency was “inactive”.

Question: What about the Potency [3] of the same compound?
Answer: Its Potency is “inactive”.

Question: And the Potency [8]?
Answer: Its Potency is “inactive”.

Question: For `CN1CCc2cc3c(c4c2[C@H]1[C@@H](O)c1ccccc1-4)OCO3`, which Potency [2] is on record?
Answer: Its Potency is 18.7 µM (active).

Question: What about the Potency [8] of the same compound?
Answer: Its Potency is 26.3 µM (active).

Question: For `C=C1C(=O)O[C@H]2[C@H]1CC/C(CO)=C\CC[C@@]1(C)O[C@@H]21`, which Potency [1] is on record?
Answer: Its Potency is 7.47 µM (active).

Question: And the Potency [5]?
Answer: Its Potency is 5.9 µM (active).

Question: What about the Potency [6] of the same compound?
Answer: Its Potency is “inactive”.

Question: And the Potency [2]?
Answer: The Potency was 13.2 µM (active).

Question: What about the Potency [3] of the same compound?
Answer: Its Potency is 0.0084 µM (active).

Question: For `CCCCCCCCC[C@@H]1C[C@@H]2CC[C@H]3[C@@H](C(=O)OCCCCN=C(N)N)[C@@H](C)N=C(N1)N23`, which Potency [1] is on record?
Answer: Its Potency is 10.3 µM (active).

Question: What about the Potency [6] of the same compound?
Answer: Its Potency is “inactive”.

Question: And the Potency [3]?
Answer: The Potency was 1.64 µM (active).

Question: And the Potency [8]?
Answer: Its Potency is “inactive”.

Question: What about the Potency [9] of the same compound?
Answer: Its Potency is “inactive”.

Question: Which results are given for `O=C1C[C@@H](c2ccc(O)c(-c3c(O)cc(O)c4c3O[C@H](c3ccc(O)cc3)CC4=O)c2)Oc2cc(O)cc(O)c21`?
Answer: Potency [4]: inactive; Potency [5]: inactive; Potency [7]: inactive; Potency [8]: inactive; Potency [9]: inactive

Question: Which results are given for `C/C(=C\[C@H](C)C(=O)CCCC1CC(=O)NC(=O)C1)[C@@H]1OC(=O)/C=C/CC/C=C/C[C@@H](O)[C@@H]1C`?
Answer: Potency [1]: 2.11 µM (active); Potency [5]: 1.87 µM (active); Potency [6]: inactive; Potency [8]: inactive

Question: What does the source list for `C[C@@]12CCC[C@@](C)(C(=O)O)[C@H]1CC[C@]13C[C@H]4C[C@H](O[C@@]4(C)C1)[C@H]32`?
Answer: Potency [1]: 7.47 µM (active); Potency [5]: inactive; Potency [2]: inactive; Potency [7]: inactive; Potency [8]: inactive; Potency [9]: inactive

Question: With `CC(=O)[C@@H]1[C@@H](O)C[C@H]2[C@]3(C)CC[C@H]4C(C)(C)CCC[C@]4(CO)[C@H]3C[C@H]3OC(=O)[C@@H]1[C@@]32C` as the compound, how does the Potency [7] read?
Answer: The Potency was “inactive”.

Question: What about the Potency [8] of the same compound?
Answer: The Potency was “inactive”.

Question: And the Potency [9]?
Answer: The Potency was “inactive”.

Question: What does the source list for `O=c1cc(-c2ccc(O)c(O[C@@H]3O[C@H](CO)[C@@H](O)[C@H](O)[C@H]3O)c2)oc2cc(O[C@@H]3O[C@H](CO)[C@@H](O)[C@H](O)[C@H]3O)cc(O)c12`?
Answer: Potency [4]: inactive; Potency [5]: inactive; Potency [6]: inactive; Potency [3]: 0.0047 µM (active); Potency [8]: inactive; Potency [9]: inactive

Question: For `COc1ccc([C@@H]2c3cc(OC)c(OC)cc3C(=O)C(C)C2C)cc1OC` (some centres undefined), which Potency [1] is on record?
Answer: The Potency was “inactive”.

Question: What about the Potency [6] of the same compound?
Answer: The Potency was “inactive”.

Question: What about the Potency [2] of the same compound?
Answer: The Potency was “inactive”.

Question: What about the Potency [7] of the same compound?
Answer: The Potency was “inactive”.

Question: What about the Potency [8] of the same compound?
Answer: The Potency was “inactive”.

Question: What about the Potency [9] of the same compound?
Answer: Its Potency is “inactive”.

Question: Which Potency [3] does the source give for `Oc1ccc([C@H]2Oc3ccc(/C=C/c4cc(O)cc(O)c4)cc3C2c2cc(O)cc(O)c2)cc1` (some centres undefined) here?
Answer: The Potency was 0.003 µM (active).

Question: And the Potency [9]?
Answer: The Potency was “inactive”.

Question: For `C=CC(=C)CC[C@]1(C)[C@H]2C[C@H](OC(=O)C(C)CC)C=C3[C@H](OC(C)=O)O[C@H](OC(C)=O)[C@@]32[C@H](OC)C[C@@H]1C` (some centres undefined), which Potency [1] is on record?
Answer: The Potency was 3.44 µM (active).

Question: And the Potency [2]?
Answer: Its Potency is 8.55 µM (active).

Question: And the Potency [7]?
Answer: The Potency was 4.86 µM (active).

Question: What about the Potency [3] of the same compound?
Answer: The Potency was 0.545 µM (active).

Question: Which Potency [1] does the source give for `C=C1C(=O)C[C@H]2C[C@@H]1[C@]2(C)CCC=C(C)C` here?
Answer: The Potency was “inactive”.

Question: And the Potency [6]?
Answer: Its Potency is “inactive”.

Question: What about the Potency [8] of the same compound?
Answer: Its Potency is “inactive”.

Question: With `C=C(C)CC[C@H](Cc1c(O)cc(O)c2c1O[C@H](c1ccc(O)cc1O)CC2=O)C(=C)C` as the compound, how does the Potency [5] read?
Answer: Its Potency is “inactive”.

Question: And the Potency [6]?
Answer: The Potency was “inactive”.

Question: What about the Potency [2] of the same compound?
Answer: Its Potency is “inactive”.

Question: What about the Potency [3] of the same compound?
Answer: The Potency was 0.0059 µM (active).

Question: What about the Potency [8] of the same compound?
Answer: The Potency was “inactive”.

Question: What about the Potency [9] of the same compound?
Answer: The Potency was “inactive”.

Question: What does the source list for `O=Cc1ccc2n1C[C@@]1(C[C@H](O)[C@H](O)CO1)OC2`?
Answer: Potency [4]: 13.3 µM (active); Potency [5]: inactive; Potency [6]: inactive; Potency [2]: inactive; Potency [8]: inactive; Potency [9]: inactive

Question: For `CCC[C@@H](C)/C=C(\C)[C@H](O)[C@H](C)/C=C/CC[C@@H](O)[C@H](C)[C@H](O)[C@H](C)[C@H](O)[C@H](C)[C@H]1O[C@H]([C@H](C)C(=O)O)CC[C@@H]1C`, which Potency [1] is on record?
Answer: The Potency was 6.66 µM (active).

Question: What about the Potency [5] of the same compound?
Answer: Its Potency is 14.8 µM (active).

Question: And the Potency [6]?
Answer: Its Potency is “inactive”.

Question: What about the Potency [2] of the same compound?
Answer: The Potency was 9.35 µM (active).

Question: And the Potency [3]?
Answer: The Potency was 5.94 µM (active).
